Experimental data reported in PubChem BioAssay (NCATS).
Results filed as inconclusive are left out. Calls of active or inactive are those of the source. Calls follow the shape of the dose curve; as a rule, active = well fitted curve in the direction sought with a large enough effect; inconclusive = small, poorly fitted or top-dose-only effect, or another doubt; inactive = no such curve, though single readings can be large; an effect the other way counts as inactive or inconclusive.

Columns and labels:
[1] = Cell Viability - LYMP2-004 (AID 966); also: nearly all actives have a fitted effect of over 65% in size
Outline: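 Acute toxicity is scored as a concentration-dependent drop in intracellular ATP, quantified by luciferase luminescence, in human lymphoblastoid cells exposed to compound for 24 hr. AC50 derives from Hill-equation modelling.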

[2] = Cell Viability - LYMP2-005 (AID 967); also: series mostly up to about 92 µM
Outline: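 Human lymphoblastoid LYMP2-005 cells, 2,500 per well in complete medium, rested 5 h at 37C then compound-treated 24 h at 37C. Intracellular ATP read by CellTiter-Glo luminescence after 30 min at room temperature; AC50 from Hill-equation fits of concentration-response data.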

[3] = Cell Viability - LYMP2-009 (AID 968); also: series mostly up to about 92 µM; nearly all actives have a fitted effect of over 55% in size
[4] = Cell Viability - LYMP2-011 (AID 969); also: nearly all actives have a fitted effect of over 60% in size
Outline: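 Acute toxicity is scored as a concentration-dependent drop in intracellular ATP of a human lymphoblastoid line after 24 hr treatment. Values are AC50s modeled with the Hill equation.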

[5] = Cell Viability - LYMP2-013 (AID 970); also: series mostly up to about 92 µM; nearly all actives have a fitted effect of over 55% in size
Outline: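 Acute toxicity was measured in human lymphoblastoid cells (2500/well) exposed to compound titrations for 24 hr, with ATP luminescence (CellTiter-Glo) as read-out and AC50 fitted by Hill equation.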

[6] = Cell Viability - LYMP2-015 (AID 971); also: nearly all actives have a fitted effect of over 55% in size
Outline: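 Acute toxicity was scored as a concentration-dependent drop in intracellular ATP in lymphoblastoid cells after 24 hr compound exposure in complete medium. Detection used CellTiter-Glo luciferase luminescence.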

[7] = Cell Viability - LYMP2-019 (AID 973); also: nearly all actives have a fitted effect of over 55% in size
Outline: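 Cells plated at 2500/well and allowed 5 hr at 37 C before compound addition. After 24 hr incubation, CellTiter-Glo reagent was added, plates sat 30 min at room temperature, and luminescence was recorded.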

[8] = Cell Viability - LYMP2-021 (AID 974)
Outline: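 Concentration-response cytotoxicity in a human lymphoblastoid line: 24 hr treatment at 37 C in complete culture medium, tetraoctylammonium bromide as positive control, luminescent ATP quantitation as viability measure.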

[9] = Cell Viability - LYMP2-023 (AID 975)
Outline: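 Concentration-dependent drop in intracellular ATP measures acute cytotoxicity in a human lymphoblastoid line treated for 24 hours in complete culture medium. AC50 values are taken from Hill-equation fits of qHTS data.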

[10] = Cell Viability - LYMP2-025 (AID 976); also: series mostly up to about 92 µM
Outline: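 In qHTS format, LYMP2-025 lymphoblastoid cells in complete culture medium received compound for 24 hr; ATP-based CellTiter-Glo signal gave viability, with AC50 derived by Hill equation.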

[11] = Cell Viability - LYMP2-002 (AID 977);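 also: series mostly up to about 92 µM; compound exposure lasted 24 h at 37 °C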
Outline: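 Cytotoxicity is scored as concentration-dependent loss of cellular ATP in a human lymphoblastoid line after 24 hr compound treatment at 37 C. AC50 is obtained by modelling concentration-response data with the Hill equation.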

[12] = Cell Viability - LYMP2-006 (AID 978); also: series mostly up to about 92 µM; nearly all actives have a fitted effect of over 60% in size
Outline: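 Human lymphoblastoid cells (LYMP2-006), 2500/well in complete medium, were treated with compound for 24 hr at 37 C. Cellular ATP was read by CellTiter-Glo luminescence after 30 min, and AC50 values came from Hill-equation fits of concentration-response data.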

[13] = Cell Viability - LYMP2-007 (AID 979);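 also: cells exposed to compound for 24 h before reading; nearly all actives have a fitted effect of over 60% in size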
Outline: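 Acute toxicity is scored as a concentration-dependent fall in intracellular ATP in human lymphoblastoid cells treated 24 hr at 37 C, measured by luciferase luminescence; Hill-equation modelling yields AC50.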

[14] = Cell Viability - LYMP2-008 (AID 980); also: nearly all actives have a fitted effect of over 60% in size
Outline: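 Acute cytotoxicity is scored as concentration-dependent loss of cellular ATP in a human lymphoblastoid line after 24 hr treatment at 37 C. ATP is quantified by luciferase luminescence.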

[15] = Cell Viability - LYMP2-010 (AID 981)
Outline: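 Acute toxicity is scored as a concentration-dependent loss of cellular ATP in human lymphoblastoid cells after 24 hr compound exposure in complete medium. Tetraoctylammonium bromide is the positive control.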

[16] = Cell Viability - LYMP2-012 (AID 982)
[17] = Cell Viability - LYMP2-014 (AID 983); also: series mostly up to about 92 µM; nearly all actives have a fitted effect of over 50% in size
Outline: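 Decrease in intracellular ATP after 24 hr treatment at 37 C, measured by luciferase luminescence, indicated cytotoxicity. Concentration-response data were fitted with the standard Hill equation to give AC50.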

[18] = Cell Viability - LYMP2-016 (AID 984)
Outline: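 Human lymphoblastoid LYMP2-016 cells, 2500 per well, treated with compounds for 24 h at 37 C. Viability read as intracellular ATP by CellTiter-Glo luminescence after 30 min at room temperature; AC50 from Hill fits of concentration-response.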

[19] = Cell Viability - LYMP2-018 (AID 985);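 also: compound exposure lasted 24 hr at 37 °C; nearly all actives have a fitted effect of over 50% in size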
Outline: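 Acute cytotoxicity is scored as a concentration-dependent drop in intracellular ATP after 24 hr exposure of the lymphoblastoid line in complete culture medium, measured by luciferase luminescence. Potency is expressed as AC50 from Hill modelling.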

[20] = Cell Viability - LYMP2-017 (AID 972)
Outline: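 Steps: plate 2500 lymphoblastoid cells per well; incubate 5 hr at 37 C; add compound across a concentration series and incubate 24 hr at 37 C; add CellTiter-Glo and read luminescence after 30 min at room temperature; fit Hill curves for AC50.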

Measured: Potency

OC/C(Br)=C(\Br)CO
not listed: [20]
inactive: all other assays above

CCC(C)=O
not listed: [20]
inactive: all other assays above

NC(=O)c1cccc([N+](=O)[O-])c1
not listed: [8] | [10]
inactive: all other assays above

CC(C)=C1CCC(C)CC1=O (stereo not drawn)
not listed: [20]
inactive: all other assays above

Cc1ccc([N+](=O)[O-])c(N)c1
not listed: [8]
inactive: all other assays above

CN(C)c1cccc(O)c1
not listed: [20]
inactive: all other assays above

CCNS(=O)(=O)c1ccc(C)cc1
not listed: [8] | [12]
inactive: all other assays above

CCCCCCC(=O)O
not listed: [8] | [10] | [14]
inactive: all other assays above

O=C(O)c1ccccc1C(=O)O
not listed: [8]
inactive: all other assays above

CC(C)(C)OC=O
not listed: [7] | [8] | [15] | [16] | [17] | [19]
inactive: all other assays above

Cc1cccc2sc(N)nc12
not listed: [16] | [20]
inactive: all other assays above

Cc1ccc(Cl)cc1
not listed: [8] | [14]
inactive: all other assays above

CC(=O)c1ccccc1[N+](=O)[O-]
not listed: [8] | [9] | [14]
inactive: all other assays above

BrC(Br)C(Br)Br
not listed: [20]
inactive: all other assays above

Nc1ccccc1S(=O)(=O)O
not listed: [20]
inactive: all other assays above

CC(=O)c1cccc([N+](=O)[O-])c1
not listed: [20]
inactive: all other assays above

CC(C)=CCC/C(C)=C/C=O
not listed: [8] | [11] | [15]
inactive: all other assays above
